The record followed here is PubChem BioAssay AID898 (University of Pittsburgh Molecular Library Screening Center, 2007).

The structures appear in SMILES notation. The campaign covered roughly 140,000 compounds. About 220 (0.16%) were called active. Cut-off read from the data, not from the text of the source: active = inhibition above about 50%; inactive = the rest. Many of the other results were omitted from the sample, so actives are more common in it than they were.

This assay relates to YopH tyrosine phosphatase [Yersinia enterocolitica]. In words: YopH tyrosine phosphatase inhibitors, primary screen, biochemical, fluorescence Ex485/Em525 (AID 898). To be noted: hits give high values, concentration not given here.
A word on the inhibition: it is the drop in the measured response relative to a control, in per cent. With `O=C(/C=C/NCc1ccc(F)cc1)c1ccccc1`, the inhibition is -30.4% (inactive).

For the molecule `O=c1[nH]c(CN2CCN(S(=O)(=O)c3ccc4c(c3)OCCO4)CC2)nc2sc3c(c12)CCCC3`, the inhibition is -8.83% (inactive).

On to `CCCCC(CC(C)O)c1n[nH]c(=S)n1-c1ccccc1` (stereo unspecified), for which the inhibition was -33.5% (inactive).

As for `C[n+]1ccccc1C1CCCC/C1=N\Nc1ccc([N+](=O)[O-])cc1[N+](=O)[O-]` (stereo unspecified), the inhibition was 3.63% (inactive).

`CC1(C)C2CC=C(/C=N/NC(=O)c3ccc(Cl)cc3)C1C2` (stereo unspecified): the inhibition was -29.6% (inactive).

As for `CCN(CC)CCn1c(/N=C/c2cc(Br)ccc2O)nc2ccccc21`, the inhibition is -20.7% (inactive).

Take `CSc1c(SCc2ccccc2)cnn(Cc2ccccc2)c1=O`: the inhibition is -31.9% (inactive).

Regarding `COC(=O)/C=C\C(=O)Nc1cccc([N+](=O)[O-])c1`, the inhibition was -15.7% (inactive).

For the molecule `CC(=O)c1ccc(NC(=S)NC(=O)CC(C)C)cc1`, the inhibition is -2.98% (inactive).

Turning to `C/C(=N\NC(=O)CSc1nc2ccccc2c(=O)n1-c1ccccc1C)c1cccs1`, the inhibition is -17% (inactive).

Take `CCCCc1cc2c(s1)CCCC/C2=N/O`: the inhibition was -2.52% (inactive).

On to `Nc1nnc(SCC(=O)OCc2ccc(Cl)c(Cl)c2)s1`, for which the inhibition is -17.1% (inactive).

`Cc1ccc(C(=O)Oc2coc(CSc3nnc(NC(=O)c4cccs4)s3)cc2=O)cc1C`: the inhibition is 0.04% (inactive).

As to `CN1CCN(c2ccc(S(=O)(=O)N3CCCCC3)cc2NC(=O)Cc2ccccc2F)CC1`, the inhibition is -23.6% (inactive).

As to `CCN(CC)S(=O)(=O)c1ccc(C)c(NC(=O)COc2ccc(Br)cc2Cl)c1`, the inhibition was -2.1% (inactive).

In the case of `Cc1ccc(NC(=O)CCC(=O)N/N=C/c2ccco2)c(C)c1`, the inhibition is -19.1% (inactive).

`CCOC(=O)CN1C(=O)N[C@@H](c2ccc(Br)cc2)C(C(C)=O)=C1C`: the inhibition was -19.8% (inactive).

Consider `Cc1ccc(S(=O)(=O)N2CCOCC2)cc1C(=O)NC(=S)N(Cc1ccccc1)C(C)C`, for which the inhibition was -13.5% (inactive).

In the case of `Cc1ccccc1C(OCCN(C)C)C1CCCCC1` (stereo unspecified), the inhibition was -18.4% (inactive).

In the case of `CCCN1CNC(=S)N(CCc2ccccc2)C1`, the inhibition was -20.8% (inactive).

Consider `CCC(=O)Nc1c(C)n[nH]c1C`, for which the inhibition was -26.6% (inactive).

With `CC(C)(C)c1ccc(NC(=O)COC(=O)CCc2nc3ccccc3c(=O)[nH]2)cc1`, the inhibition was -15.2% (inactive).

As for `COc1ccc(-n2c(C)cc(C(=O)CSc3nnc(-c4cccs4)o3)c2C)cc1`, the inhibition was -23.9% (inactive).

On to `Cc1nc2ccccc2n1CC(=O)N/N=C/c1cccs1`, for which the inhibition was -17.2% (inactive).

`COc1ccc(CNC(=O)CCCn2nc(C)c([N+](=O)[O-])c2C)cc1`: the inhibition is -22.1% (inactive).

Consider `CC1=CC(=C(C#N)c2nc3ccccc3s2)C=C(C)N1c1ccc(F)cc1F`, for which the inhibition is 79.4% (active).

With `O=C(NCCC1=CCCCC1)c1ccc(Cl)c([N+](=O)[O-])c1`, the inhibition was -21.9% (inactive).

With `Cc1ccc(S(=O)(=O)N(NC2=NS(=O)(=O)c3ccccc32)C(=O)c2ccccc2)cc1`, the inhibition is -28.4% (inactive).

With `O=C(COC(=O)Cc1ccc(Br)cc1)Nc1c(F)c(F)c(F)c(F)c1F`, the inhibition is -9.87% (inactive).

Turning to `COc1ccc2oc(-c3cccc(NC(=O)CSc4ccc(Cl)cc4)c3)nc2c1`, the inhibition is -28.2% (inactive).

On to `Cc1ccc(-n2c(SCC(=O)Nc3ncc(Cl)cc3Cl)nc3ccccc32)cc1`, for which the inhibition is 8.79% (inactive).

With `CCN(CC(=O)NC1CCS(=O)(=O)C1)S(=O)(=O)c1ccccc1` (stereo unspecified), the inhibition is -27.4% (inactive).

Consider `O=C1NC(c2ccc(-c3ccccc3[N+](=O)[O-])o2)C(C(=O)c2ccc(Cl)cc2)C(O)(C(F)(F)F)N1` (stereo unspecified), for which the inhibition is -11.1% (inactive).

On to `COC(=O)c1sc(N)c(C(=O)OC)c1COC(=O)CNS(=O)(=O)c1ccc(C)cc1`, for which the inhibition is -21.7% (inactive).

With `Cc1ccccc1Cn1nc(C)c(NC(=O)C(F)(F)F)c1C`, the inhibition is -28.6% (inactive).

With `N#Cc1ccc(C(=O)Nc2nc(-c3cccs3)c(C(=O)C(F)(F)F)s2)cc1`, the inhibition was -10.1% (inactive).

On to `Cc1ccc(N(C(=O)c2ccc(CN3CCOCC3)o2)C(C(=O)NCCC(C)C)c2cccs2)c(C)c1` (stereo unspecified), for which the inhibition is -6.18% (inactive).

In the case of `Cc1cccc(N2C(=O)SC(SC(=Nc3ccccc3)Nc3ccccc3)C2=O)c1` (stereo unspecified), the inhibition is -18.8% (inactive).

As for `COc1ccccc1N1N=C(c2cccs2)CC1c1ccccc1` (stereo unspecified), the inhibition is -12.8% (inactive).

Turning to `CCOC(=O)/C=C/C(=O)OCC(=O)NC(c1ccccc1)c1ccccc1`, the inhibition was -29% (inactive).

Turning to `CCOc1ccc(Oc2nc(C)cc(OC)n2)nn1`, the inhibition is -16% (inactive).

Consider `O=C(CN1CCN(c2ccccn2)CC1)N1CCc2ccccc21`, for which the inhibition was -10% (inactive).

For the molecule `Cc1c(NC(=S)Nc2ccccc2)c(=O)n(-c2ccccc2)n1C`, the inhibition was -29.6% (inactive).

In the case of `CCOC(=O)c1c(/N=C/c2cc(C)ccc2O)sc2c1CCC2`, the inhibition is -9.28% (inactive).

As for `Cc1cc(SCC(=O)NCCN2C(=O)CSC2=O)nc2ccccc12`, the inhibition is -4.76% (inactive).

With `CCN1CCC2(CC1)N=C(c1ccc(F)cc1)C(=S)N2C(=O)c1ccc(C)cc1`, the inhibition is 77.9% (active).

Consider `CCOc1ccccc1N1CCN(C(=S)Nc2ccc(S(N)(=O)=O)cc2)CC1`, for which the inhibition was -2.91% (inactive).

Consider `O=C(/C(=C/c1cccc(Cl)c1)c1nc2ccccc2[nH]1)c1ccccc1`, for which the inhibition was -25% (inactive).

Regarding `O=C(COC(=O)c1cc2c(s1)CCCC2)NCc1ccccc1Cl`, the inhibition is -45.2% (inactive).

For the molecule `Cc1ccc(OCc2nnc(SC3CCc4ccccc4C3=O)n2C)cc1` (stereo unspecified), the inhibition was -10.2% (inactive).

For `CCCCCC(=O)Nc1ccc(S(=O)(=O)Nc2ccc(Cl)nn2)cc1`, the inhibition was -13.3% (inactive).

Take `CC(=O)c1c(O)cc2n(c1=O)-c1ccc(Cl)cc1C2(C)C`: the inhibition was -21.9% (inactive).

For `Brc1ccc(C2CC(c3ccccc3)=Nc3ccccc3N2)cc1` (stereo unspecified), the inhibition was -11.5% (inactive).

On to `CCCCOc1ccc(NC(=O)[C@@H]2CCCN2C(=O)C2CCN(S(=O)(=O)c3ccc(C)cc3)CC2)cc1`, for which the inhibition was -8.82% (inactive).

Take `NC1=NN(c2cccc(C(=O)O)c2)C(=O)C1`: the inhibition is -7.9% (inactive).

In the case of `CCOC(=O)C1=C(c2ccc(OC)cc2)C(=O)c2ccccc2C1=O`, the inhibition was 16.7% (inactive).

Turning to `CC(C)OCCCNC(=O)c1cc(Sc2ccc(F)cc2)nc2ccccc12`, the inhibition is -10.5% (inactive).

In the case of `COc1ccc(C(CC(=O)c2ccccc2)S(=O)(=O)c2ccccc2)cc1` (stereo unspecified), the inhibition was -12.2% (inactive).

Consider `CCC(C)(C(=O)Nc1ccccc1C)N(C(=O)CNC(C)=O)c1ccc(C)cc1` (stereo unspecified), for which the inhibition was -34.2% (inactive).

On to `COC(=O)C1=NNC2(c3ccc(C)cc3)C(=O)N(c3cccc(C)c3C)C(=O)C12` (stereo unspecified), for which the inhibition is -28.4% (inactive).

For `Cc1ccc(NC(=O)Cn2cccc2C2=NC(c3ccccc3)CO2)c(C)c1` (stereo unspecified), the inhibition was -4.93% (inactive).

`COc1cccc2c1CCC(NC(C)=O)C2=O` (stereo unspecified): the inhibition is -4.91% (inactive).

Consider `COc1ccc(/C=C/C(=O)NC(=S)NN2CCCCC2c2cccnc2)cc1` (stereo unspecified), for which the inhibition was -20.6% (inactive).

Consider `CCCCNC(=O)CCn1c(=O)c2ccccc2n(Cc2cc(C)ccc2C)c1=O`, for which the inhibition is -41.6% (inactive).

In the case of `COC(C(=O)Nc1ccc(C(C)=O)cc1)c1ccccc1` (stereo unspecified), the inhibition is -28.2% (inactive).

Turning to `Cc1coc2c(O)cc3c(c12)OC1(N2CCCCC2)C(=O)NCCCC31` (stereo unspecified), the inhibition is 73% (active).

On to `O=[N+]([O-])c1ccc(N/N=C2/CCCCC2c2ccccn2)c([N+](=O)[O-])c1` (stereo unspecified), for which the inhibition is -15.4% (inactive).

Consider `Cc1ccc(C(C[N+](=O)[O-])c2c(C)cc3ccccn23)cc1` (stereo unspecified), for which the inhibition is -23.1% (inactive).

As to `CC1(c2ccccc2)CC(C)(C)N(C(=O)c2cc([N+](=O)[O-])cc([N+](=O)[O-])c2)c2ccccc21` (stereo unspecified), the inhibition is -29.6% (inactive).

As for `Clc1ccc(C2=CSC3=Nc4cccc5cccc(c45)N23)cc1`, the inhibition is 76.1% (active).

For `C/C(=N\NC(=O)CCn1nc(C)cc1C)C(C)(C)C`, the inhibition is -8.98% (inactive).

With `Cc1ccc(N(C(=O)C(F)(F)F)C(C(=O)NC2CCCCC2)c2ccncc2)cc1C` (stereo unspecified), the inhibition is -8.07% (inactive).

Turning to `CC(=O)Nc1ccc(S(=O)(=O)N2CCN(c3ccc([N+](=O)[O-])c(NCCN4CCOCC4)c3)CC2)cc1`, the inhibition was -27.6% (inactive).

For `O=C(O)CCS(=O)(=O)c1ccc(-c2ccccc2)cc1`, the inhibition was -26.8% (inactive).

Regarding `CC1(c2cccc([N+](=O)[O-])c2)CC(C)(C)N(C(=O)c2ccccc2)c2ccccc21` (stereo unspecified), the inhibition was -13.3% (inactive).

Consider `Cc1ccc(S(=O)(=O)N(CC(=O)Nc2cccc([N+](=O)[O-])c2)Cc2ccc(Cl)cc2)cc1`, for which the inhibition is -31.4% (inactive).

For `O=C(NC(=S)Nc1cc(C(F)(F)F)ccc1N1CCOCC1)c1ccc(-c2cccc(Cl)c2)o1`, the inhibition is -11.4% (inactive).

On to `O=C(COc1nc2ccccc2nc1N1CCOCC1)NCC(F)(F)F`, for which the inhibition was -21.6% (inactive).

Take `Cc1cc(N2CCOCC2)nc(-c2ccc(Br)cc2)n1`: the inhibition is 5.67% (inactive).

For the molecule `CCc1ccc(C(=O)OCC(=O)Nc2cccc(S(=O)(=O)NC3=NCCCCC3)c2)cc1`, the inhibition is -20.5% (inactive).

With `O=C(OCc1ccc(Br)cc1)c1cccc(-c2nnc(-c3ccccc3)o2)c1`, the inhibition is -11.6% (inactive).

Take `COc1ccc(OC)c(C(=O)CSc2nnc(-c3cccs3)o2)c1`: the inhibition is -17.3% (inactive).

Turning to `CC(C)(C)C(=O)N1CCC[C@@]1(CO)C(=O)O`, the inhibition is -12.8% (inactive).

Regarding `COc1cc(/C=N/NC(=O)c2ccccc2)ccc1OS(=O)(=O)c1ccccc1`, the inhibition is -12.8% (inactive).

Turning to `Cc1ccccc1/[N+]([O-])=C/c1ccncc1`, the inhibition is 77.8% (active).

For `Cc1ccc(C)c(NC(=O)C(OC(=O)c2ccc(C)s2)c2ccccc2)c1` (stereo unspecified), the inhibition was -11.6% (inactive).

In the case of `CCOC(=O)c1csc(NC(=O)Nc2cccc(OC)c2)n1`, the inhibition was -29.1% (inactive).

`CN(C)c1ccnc2sc(C(=O)c3ccccc3)c(N)c12`: the inhibition was 9.26% (inactive).

For `COc1ccc2c(c1)CC[C@@H]1[C@@H]2CC[C@]2(C)C(=O)CC[C@@H]12`, the inhibition was -40.8% (inactive).

As to `COC(=O)Cc1csc(/N=C/c2c(O)n(-c3cccc(C(F)(F)F)c3)c(=O)c3ccccc23)n1`, the inhibition is -22.8% (inactive).

Turning to `CC(=O)c1ccc(N2CCN(C(=O)c3ccc4nc[nH]c4c3)CC2)cc1`, the inhibition is -23.5% (inactive).

`CC/C(=N\NC(=O)c1ccccc1Cl)c1ccc(Br)s1`: the inhibition was -30% (inactive).

Regarding `O=C(Nc1ccccc1Cc1ccccc1)c1ccc2c(c1)SC1=NS(=O)(=O)CCN12`, the inhibition is -31.8% (inactive).

Turning to `Cc1cccc(CSc2ccc(-c3cccs3)nn2)c1`, the inhibition is -8.04% (inactive).

In the case of `COc1ccc(C)cc1NC(=O)C(OC(=O)c1cccc(S(=O)(=O)N(C)c2ccccc2)c1)c1ccccc1` (stereo unspecified), the inhibition is -35.9% (inactive).

As to `O=C(NC(CC(=O)N1CCN(c2ccccc2)CC1)c1ccccc1)c1ccccc1Cl` (stereo unspecified), the inhibition was -12% (inactive).
